Experimental findings from PubChem BioAssay (EPA / NIEHS) are described below.

Inconclusive results are not listed. Activity calls are given as the source filed them. Rule for the calls, unless noted: active = hit-call score of the fitted dose curve at least 0.9, where 1 is the maximum; inconclusive = response in the unintended direction; inactive = score below 0.9.

A short description of test [1]: CCTE_Padilla_ZF_Score.General: CCTE's 144 Hour Post-fertilization zebrafish Assay Score for General Malformation, Padilla Lab (AID 2284411; active = hit-call score of the fitted dose curve at least 0.9, where 1 is the maximum; inactive = score below 0.9). Summed up: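 Malformation, death and hatching were scored at 6 dpf by two blinded observers under a stereo microscope. Embryos were dosed singly from 6-8 hpf in sealed plates of 10% Hanks' at 26C and rinsed on 5 dpf; DMSO baseline.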

Test [2] in a line: CEETOX_H295R_11DCORT: CeeTox H295R High-throughput Steroidogenesis Assay for 11-Deoxycortisol (11DCORT) (AID 2283432; active = hit-call score of the fitted dose curve at least 0.9, where 1 is the maximum; inactive = score below 0.9;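 for AC50: 11-deoxycortisol secreted into the medium measured by LC-MS/MS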). The following applies: actives raise or lower the signal. Summed up:
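Adrenal carcinoma line H295R, run per OECD 456 with minor changes, was forskolin-stimulated (10 uM, 48 h) before a 48 h chemical exposure at 0.1% DMSO. Secreted 11-deoxycortisol was quantified by HPLC-MS/MS.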

The nature of test [3]: CEETOX_H295R_OHPREG: CeeTox H295R High-throughput Steroidogenesis Assay for OH-Pregnenolone (OHPREG) (AID 2283434; active = hit-call score of the fitted dose curve at least 0.9, where 1 is the maximum; inactive = score below 0.9). The following applies: actives raise or lower the signal. Summed up:
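Secreted 17alpha-hydroxypregnenolone measured by HPLC-MS/MS after liquid-liquid extraction. Human adrenal H295R cells received 48 h forskolin (10 uM) stimulation before 48 h chemical exposure at 0.1% final DMSO; MTT viability in same wells; bidirectional fit against DMSO.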

A short description of test [4]: CEETOX_H295R_CORTIC: CeeTox H295R High-throughput Steroidogenesis Assay for Corticosterone (CORTIC) (AID 2283437; active = hit-call score of the fitted dose curve at least 0.9, where 1 is the maximum; inactive = score below 0.9). To be noted: actives raise or lower the signal. Summed up:
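Medium corticosterone was quantified by tandem mass spectrometry following 48 hours of chemical exposure (0.1% DMSO) in human H295R cells previously stimulated 48 hours with 10 uM forskolin. Viability checked by MTT; chemicals diluted and retested when viability fell below 70%.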

Test [5] can be described thus: CEETOX_H295R_CORTISOL: CeeTox H295R High-throughput Steroidogenesis Assay for Cortisol (AID 2283438; active = hit-call score of the fitted dose curve at least 0.9, where 1 is the maximum; inactive = score below 0.9;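 note: cortisol secreted into medium quantified by LC-MS/MS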). The following applies: actives raise or lower the signal. Summed up:
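Steroidogenesis in H295R, per modified OECD 456: 48 h forskolin (10 uM), then 48 h exposure, 0.1% DMSO. Cortisol by extraction and tandem MS; viability by MTT (570/650 nm); cytotoxic chemicals diluted and re-tested.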

A short description of test [6]: CEETOX_H295R_DOC: CeeTox H295R High-throughput Steroidogenesis Assay for DOC (AID 2283439; active = hit-call score of the fitted dose curve at least 0.9, where 1 is the maximum; inactive = score below 0.9). To be noted: actives raise or lower the signal. Summed up: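 H295R, fsk 10 uM ×48 h pre, cmpd ×48 h (0.1% DMSO). Media → MTBE extr. → LC-MS/MS, DOC. Bidirectional fit vs DMSO; MTT viability same wells, re-test diluted if <70%.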
Test [7] is described as follows: CEETOX_H295R_PROG: CeeTox H295R High-throughput Steroidogenesis Assay for Progesterone (PROG) (AID 2283442; active = hit-call score of the fitted dose curve at least 0.9, where 1 is the maximum; inactive = score below 0.9;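 for AC50: human H295R adrenal cells primed with 10 µM forskolin before dosing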). The following applies: actives raise or lower the signal. Summed up:
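Measured analyte is progesterone secreted by H295R cells at 48 h of chemical treatment, following 10 uM forskolin priming. Quantitation used HPLC-MS/MS against a 7-point standard curve; cytotoxicity was checked by MTT absorbance.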

The target in test [8] is human Phosphodiesterase 10 (PDE10), PDE10A (gene 10846) (UniProt Q9Y233). The test is described as follows: NVS_ENZ_hPDE10: NovaScreen (NVS) Enzymatic Assay for human Phosphodiesterase 10 (PDE10) (AID 2283195). Summed up: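 Fluorescence readout after mobility-shift separation of substrate and product, 1 h reaction with recombinant human enzyme. Single-concentration duplicates at 25 uM, then concentration-response up to 50 uM for chemicals reaching threshold; DMSO baseline.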
Chain of human Phosphodiesterase 10 (PDE10), PDE10A (gene 10846) (Q9Y233 whole entry, looked up): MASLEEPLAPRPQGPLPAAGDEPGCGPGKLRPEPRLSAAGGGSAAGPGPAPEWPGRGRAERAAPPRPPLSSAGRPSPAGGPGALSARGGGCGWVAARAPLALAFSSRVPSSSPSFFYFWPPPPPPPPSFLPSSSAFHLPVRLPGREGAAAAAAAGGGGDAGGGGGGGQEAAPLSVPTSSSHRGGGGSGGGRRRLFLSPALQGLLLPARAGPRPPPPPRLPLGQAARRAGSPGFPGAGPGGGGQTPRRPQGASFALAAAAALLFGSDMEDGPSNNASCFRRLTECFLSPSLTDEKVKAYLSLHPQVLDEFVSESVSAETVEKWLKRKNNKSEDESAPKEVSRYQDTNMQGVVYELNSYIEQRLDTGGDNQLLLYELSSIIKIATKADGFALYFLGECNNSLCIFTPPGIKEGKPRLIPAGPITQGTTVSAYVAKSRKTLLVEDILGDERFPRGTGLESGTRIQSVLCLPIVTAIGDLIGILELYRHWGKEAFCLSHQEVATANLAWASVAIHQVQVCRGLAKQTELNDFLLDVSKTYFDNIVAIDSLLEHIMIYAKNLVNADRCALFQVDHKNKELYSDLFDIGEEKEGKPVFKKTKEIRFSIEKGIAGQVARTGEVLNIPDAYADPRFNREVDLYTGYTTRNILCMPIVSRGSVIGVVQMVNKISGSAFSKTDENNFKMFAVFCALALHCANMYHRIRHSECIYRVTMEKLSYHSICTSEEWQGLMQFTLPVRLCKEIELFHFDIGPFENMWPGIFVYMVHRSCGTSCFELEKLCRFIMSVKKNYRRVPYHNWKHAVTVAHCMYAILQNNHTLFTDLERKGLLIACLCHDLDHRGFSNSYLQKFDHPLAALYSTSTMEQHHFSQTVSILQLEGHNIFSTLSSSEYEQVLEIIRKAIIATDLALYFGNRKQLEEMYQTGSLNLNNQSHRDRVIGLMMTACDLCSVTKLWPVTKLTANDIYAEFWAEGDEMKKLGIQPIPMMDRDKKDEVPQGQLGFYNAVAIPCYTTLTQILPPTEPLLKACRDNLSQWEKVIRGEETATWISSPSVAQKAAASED

For test [9], the target named is human Ephrin type-A Receptor 1 (EphA1), EPHA1 (gene 2041) (UniProt P21709). The test is described as follows: NVS_ENZ_hEphA1: NovaScreen (NVS) Enzymatic Assay for human Ephrin type-A Receptor 1 (EphA1) (AID 2283158).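 Note: activity is signal loss versus DMSO meaning EphA1 kinase inhibition.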 Summed up: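 Here the EphA1 protein is recombinant and the substrate fluorescent, with electrophoretic separation before fluorescence detection at 1 hour. Signal loss against DMSO defines activity; plate controls included; follow-up concentration series reach 50 uM.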
Chain of human Ephrin type-A Receptor 1 (EphA1), EPHA1 (gene 2041) (P21709 whole entry, looked up): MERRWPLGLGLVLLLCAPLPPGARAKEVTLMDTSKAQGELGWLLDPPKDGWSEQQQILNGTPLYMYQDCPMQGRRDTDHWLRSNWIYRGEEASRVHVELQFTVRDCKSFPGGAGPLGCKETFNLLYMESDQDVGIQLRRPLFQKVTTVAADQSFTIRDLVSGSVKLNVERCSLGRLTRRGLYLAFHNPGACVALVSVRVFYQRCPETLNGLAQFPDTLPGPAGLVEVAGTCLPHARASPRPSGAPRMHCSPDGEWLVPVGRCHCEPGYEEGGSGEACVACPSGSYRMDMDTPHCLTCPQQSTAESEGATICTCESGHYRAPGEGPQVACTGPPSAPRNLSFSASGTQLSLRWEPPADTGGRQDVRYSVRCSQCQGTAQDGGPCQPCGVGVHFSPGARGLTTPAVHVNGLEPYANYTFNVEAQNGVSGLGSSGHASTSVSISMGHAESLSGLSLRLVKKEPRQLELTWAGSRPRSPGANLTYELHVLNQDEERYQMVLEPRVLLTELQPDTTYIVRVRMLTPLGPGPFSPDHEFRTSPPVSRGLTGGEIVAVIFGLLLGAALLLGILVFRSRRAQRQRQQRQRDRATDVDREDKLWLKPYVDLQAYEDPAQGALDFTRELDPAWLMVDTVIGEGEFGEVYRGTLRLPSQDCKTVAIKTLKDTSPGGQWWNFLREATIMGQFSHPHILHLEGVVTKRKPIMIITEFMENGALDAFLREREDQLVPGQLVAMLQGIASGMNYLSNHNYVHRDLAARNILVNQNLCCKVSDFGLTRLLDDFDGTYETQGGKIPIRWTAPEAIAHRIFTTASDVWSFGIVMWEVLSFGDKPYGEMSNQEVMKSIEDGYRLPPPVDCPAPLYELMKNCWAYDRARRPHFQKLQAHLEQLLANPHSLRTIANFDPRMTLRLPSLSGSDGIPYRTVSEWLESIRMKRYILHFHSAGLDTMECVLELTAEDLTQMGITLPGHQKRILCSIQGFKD

Test [10] is described as follows: CCTE_Deisenroth_AIME_384WELL_CTox_Active: Cytotoxicity Assessment (CTOX) in CCTE's 384-well Estrogen Receptor Transactivation Assay with AIME metabolic competence (metabolism positive), Deisenroth Lab (AID 2284037).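 Note: chemicals first conditioned 2 h by alginate-bound induced rat liver S9 before cells; activity means signal loss indicating cell death.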 Summed up: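 Cytotoxicity in VM7Luc4E2 breast cells, 24 hour, measured as protease-substrate fluorescence loss, after 2-hour metabolic conditioning with induced rat hepatic S9 in alginate microspheres. Concentrations 0.002 - 200 uM, 10 points, bidirectional fitting.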

Test [11] concerns the target Nuclear receptor subfamily 1 group I member 2 (Homo sapiens) (UniProt O75469). The test is described as follows: NVS_NR_hPXR: NovaScreen (NVS) Nuclear Receptor Binding Assay for human Pregnane X Receptor (PXR) (AID 2283365).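 Note: a drop in FRET signal versus DMSO baseline means the compound binds.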 Summed up: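 Read-out: TR-FRET, human PXR, 2 h post-dosing, cell-free. Loss of signal vs DMSO taken as binding activity; 25 uM primary, concentration series secondary.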

The target in test [12] is Nucleoli Translocation, AR (gene 367) (UniProt P10275). The experiment in a line: UPITT_HCI_U2OS_AR_TIF2_Nucleoli_Antagonist: University of Pittsburgh U2OS Androgen Receptor-Transcriptional Intermediary Factor 2 (AR-TIF2) Antagonism High Content Imaging Assay for Nucleoli Translocation (AID 2283997). Summed up:
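Antagonism is read as loss of nucleolar AR-RFP signal relative to DHT, imaged in U2OS cells also carrying GFP-TIF2. Compounds screened at 20 uM final, 0.2% DMSO; primary actives retested in triplicate.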

Test [13] concerns the target Ratio of Nucleoli Translocation and Cytoplasm, AR (gene 367) (UniProt P10275). The experiment in a line: UPITT_HCI_U2OS_AR_TIF2_Nucleoli_Cytoplasm_Ratio_Agonist: University of Pittsburgh U2OS Androgen Receptor-Transcriptional Intermediary Factor 2 (AR-TIF2) Agonism High Content Imaging Assay for Ratio of Nucleoli Translocation and Cytoplasm (AID 2284000).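 Note: hits raise the red nucleolar to cytoplasm ratio above vehicle.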 Summed up: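 Compounds tested at 20 uM final in primary screen (0.2% DMSO) and 0.195-50 uM final in dose-response (0.5% DMSO). Imaging of human U2OS cells bearing RFP-AR and GFP-TIF2; endpoint is nucleoli/cytoplasm red signal ratio, positive direction relative to DMSO.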

Test [14] has as its system Sodium/Iodide Symporter (NIS), SLC5A5 (gene 6528). The test is described as follows: CPHEA_Stoker_NIS_Inhibition_RAIU: CPHEA's Radioactive Iodide Uptake (RAIU) Assay for Sodium/Iodide Symporter (NIS) Inhibition, Stoker and Laws Labs (AID 2283841). Summed up: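 Iodide uptake through human NIS is measured in an engineered HEK293T line. Cells take up 125I (329pM final) for 2 hours at room temperature alongside chemicals at 0.001–100uM. Retained radioactivity is counted, and the signal is expressed against DMSO controls.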

Test [15] is described as follows: CPHEA_Stoker_NIS_Cytotoxicity: Cytotoxicity Assessment for CPHEA's Radioactive Iodide Uptake (RAIU) Assay for Sodium/Iodide Symporter (NIS) Inhibition, Stoker and Laws Labs (AID 2283897). Summed up:
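ATP luminescence (Cell Titer Glo) measured viability, with loss of signal normalized to DMSO controls. Cells: hNIS-HEK293T-EPA, seeded 40 hours prior. Dosing: 0.001–100uM, 2 hours, room temperature, uptake buffer pH 7.4.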

The test system of test [16] is Thyroperoxidase (TPO), gene 54314. The experiment in a line: CCTE_Simmons_AUR_rTPO: CCTE's Amplex UltraRed Assay for Thyroperoxidase (TPO) Inhibition, Simmons Lab (AID 2283662).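 Note: potency for loss of signal meaning inhibition of peroxidase activity.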 Summed up:
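Cell-free peroxidase activity assay using rat thyroid gland microsomes with excess H2O2 (300 uM) and 25 uM Amplex UltraRed. Compounds tested from 5 nM to 87.5 uM; fluorescence measured after 30 min at 37C, analysed relative to DMSO baseline.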

Test [17] in a line: CCTE_Simmons_CellTiterGLO_HEK293T: Viability Assessment in CCTE's Assays for Thyroperoxidase (TPO) Inhibition, Simmons Lab (AID 2283665).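 Note: cells exposed to compound for 24 h before readout; actives reduce ATP signal below DMSO vehicle meaning cytotoxicity.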 Summed up: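 ATP depletion measured in HEK293T cells after 24 h dosing (8 concentrations, 5 nM–87.5 uM final; DMSO 0.5%) using CellTiter-Glo luminescence; curves fit for loss of signal against DMSO baseline.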
Test [18] deals with Luciferin 4-monooxygenase (Photinus pyralis) (UniProt P08659). The experiment in a line: CCTE_Simmons_QuantiLum_inhib_2: CCTE's Firefly Luciferase Inhibition Assay, Simmons Lab (AID 2283767). Summed up: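 Eight-point titrations of each chemical, 5 nM–87.5 uM final in 0.5% DMSO, were run in three biological replicates against recombinant luciferase for 30 min at 37C. Bioluminescence signal loss, read on reagent injection, gave the inhibition endpoint.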
Chain of Luciferin 4-monooxygenase (Photinus pyralis) (P08659 whole entry, looked up): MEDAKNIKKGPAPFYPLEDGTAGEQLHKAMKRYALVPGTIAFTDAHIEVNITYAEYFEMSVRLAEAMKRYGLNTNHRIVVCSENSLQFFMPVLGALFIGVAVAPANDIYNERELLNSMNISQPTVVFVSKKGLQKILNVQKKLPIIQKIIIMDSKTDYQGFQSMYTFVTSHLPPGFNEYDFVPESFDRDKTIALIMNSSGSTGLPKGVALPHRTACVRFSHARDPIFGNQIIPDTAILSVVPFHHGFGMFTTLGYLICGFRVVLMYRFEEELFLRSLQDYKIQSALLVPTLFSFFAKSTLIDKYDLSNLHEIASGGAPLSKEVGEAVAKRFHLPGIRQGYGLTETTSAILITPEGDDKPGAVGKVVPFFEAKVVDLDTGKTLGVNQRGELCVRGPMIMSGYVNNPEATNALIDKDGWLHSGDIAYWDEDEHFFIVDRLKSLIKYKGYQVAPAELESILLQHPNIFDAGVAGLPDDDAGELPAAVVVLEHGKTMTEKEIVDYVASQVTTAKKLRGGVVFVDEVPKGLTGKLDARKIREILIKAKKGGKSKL

Test [19] deals with human Peripheral-type Benzodiazepine Receptor (PBR), TSPO (gene 706) (UniProt P30536). The experiment in a line: NVS_MP_hPBR: NovaScreen (NVS) Membrane Protein Assay for human Peripheral-type Benzodiazepine Receptor (PBR) (AID 2283331).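 Note: hits reduce radioligand binding relative to DMSO baseline.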 Summed up:
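Cell-free binding to human colonic membrane preparations measured by filter-based scintillation counting after 1 h. Compounds first run at 25 uM in duplicate, then concentration series for actives; signal loss against DMSO baseline.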

Chain of Nucleoli Translocation, AR (gene 367) (P10275 whole entry, looked up): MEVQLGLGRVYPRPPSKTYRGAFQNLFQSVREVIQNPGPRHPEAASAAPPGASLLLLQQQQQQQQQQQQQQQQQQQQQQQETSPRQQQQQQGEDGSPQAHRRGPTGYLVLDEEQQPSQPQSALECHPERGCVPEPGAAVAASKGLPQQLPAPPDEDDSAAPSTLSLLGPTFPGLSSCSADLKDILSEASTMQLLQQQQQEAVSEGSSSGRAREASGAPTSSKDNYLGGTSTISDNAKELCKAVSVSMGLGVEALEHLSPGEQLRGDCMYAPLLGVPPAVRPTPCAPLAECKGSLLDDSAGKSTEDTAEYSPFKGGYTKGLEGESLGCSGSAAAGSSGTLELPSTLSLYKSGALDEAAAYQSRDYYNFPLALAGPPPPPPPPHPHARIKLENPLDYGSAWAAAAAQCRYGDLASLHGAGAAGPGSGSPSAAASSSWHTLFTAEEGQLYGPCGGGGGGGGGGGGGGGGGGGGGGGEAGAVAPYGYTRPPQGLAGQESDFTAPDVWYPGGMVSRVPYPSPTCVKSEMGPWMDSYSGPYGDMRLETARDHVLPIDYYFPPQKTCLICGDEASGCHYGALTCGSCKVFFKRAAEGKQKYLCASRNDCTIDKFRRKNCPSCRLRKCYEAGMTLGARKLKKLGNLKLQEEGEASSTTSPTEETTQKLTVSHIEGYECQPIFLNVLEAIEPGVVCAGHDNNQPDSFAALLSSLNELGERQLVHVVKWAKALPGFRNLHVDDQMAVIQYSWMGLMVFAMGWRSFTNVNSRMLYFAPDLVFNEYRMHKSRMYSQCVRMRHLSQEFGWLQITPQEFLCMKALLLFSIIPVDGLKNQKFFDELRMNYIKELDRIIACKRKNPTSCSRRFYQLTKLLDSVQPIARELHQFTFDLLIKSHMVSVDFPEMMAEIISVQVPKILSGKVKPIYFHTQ
Chain of Ratio of Nucleoli Translocation and Cytoplasm, AR (gene 367) (P10275 whole entry, looked up): as above
Chain of human Peripheral-type Benzodiazepine Receptor (PBR), TSPO (gene 706) (P30536 whole entry, looked up): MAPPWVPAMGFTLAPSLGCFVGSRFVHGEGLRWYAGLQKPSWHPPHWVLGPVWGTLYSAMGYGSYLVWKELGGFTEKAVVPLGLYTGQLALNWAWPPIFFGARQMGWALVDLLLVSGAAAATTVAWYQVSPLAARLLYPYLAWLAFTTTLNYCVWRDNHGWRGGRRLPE
Chain of Nuclear receptor subfamily 1 group I member 2 (Homo sapiens) (O75469 whole entry, looked up): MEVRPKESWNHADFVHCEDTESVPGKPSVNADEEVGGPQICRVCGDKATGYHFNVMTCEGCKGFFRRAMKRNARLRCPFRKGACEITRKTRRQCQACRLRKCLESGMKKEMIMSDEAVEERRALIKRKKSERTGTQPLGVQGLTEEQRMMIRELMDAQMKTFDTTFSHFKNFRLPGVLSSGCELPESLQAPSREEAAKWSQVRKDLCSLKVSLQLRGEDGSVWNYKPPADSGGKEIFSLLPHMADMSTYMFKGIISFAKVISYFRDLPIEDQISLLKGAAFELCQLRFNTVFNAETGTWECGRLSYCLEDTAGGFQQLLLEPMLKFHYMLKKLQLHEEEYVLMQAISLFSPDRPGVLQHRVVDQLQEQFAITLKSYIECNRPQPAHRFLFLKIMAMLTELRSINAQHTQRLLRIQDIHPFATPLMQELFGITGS

In the case of `CC(C)CCCCCCCOC(=O)c1ccccc1C(=O)OCCCCCCCC(C)C`, the call in test [1] was inactive.
Take `Oc1cc(Cl)ccc1Cl`: the result in [2], in [3], in test [4], in test [5] and in test [6] was inactive. In addition, in test [7], the AC50 is 30.6 µM (active).
On to `C=CC(=O)OC`, for which the call in [8] was inactive.
For `O=C1C=CC(=O)C=C1`, the outcome in [1] was inactive.
`O=[N+]([O-])c1ccc(Cl)cc1`: the compound was called inactive in test [9], in test [8] and in test [10].
In the case of `CC(=O)/C=C/c1ccccc1`, the result in test [9] was inactive.
As to `Cc1cc(C)c(C2=C(OC(=O)CC(C)(C)C)C3(CCCC3)OC2=O)c(C)c1`, the compound was called inactive in test [11], in [4], in test [6] and in test [10]. Besides, the AC50 in [2] was 72.4 µM (active); in test [5], 69.2 µM (active).
In the case of `c1ccc2c(c1)CCCC2`, the compound was classed as inactive in test [12] and in test [13].
As to `O=CNC(N1CCN(C(NC=O)C(Cl)(Cl)Cl)CC1)C(Cl)(Cl)Cl` (configuration not stated), in [2], the AC50 is 50 µM (active). Besides, the compound was called inactive in [3], in [4], in [5], in test [6], in [7] and in [14]. Also, the outcome in [15], in test [12] and in test [13] was inactive.
For the compound `Nc1ccc(Cl)c(Cl)c1`, the call in test [3], in test [18] and in test [10] was inactive. Also, the results for the AC50 in test [7], in [16] and in test [17] were 10.7 µM (active), 1.16 µM (active) and 2.18 µM (active), respectively.
Take `COC(C)(C)CCC[C@H](C)C/C=C/C(C)=C/C(=O)OC(C)C`: the result in [8] was inactive. In addition, the AC50 in test [19] is 25 µM (active).
For the compound `COCC(=O)N(c1c(C)cccc1C)N1CCOC1=O`, the outcome in [8] was inactive.
In the case of `O=C(NCNC(=O)NC1C(=O)NC(=O)N1CO)NC1C(=O)NC(=O)N1CO` (configuration not stated), in [12], the half-maximal activity concentration (AC50) was 50 µM (active). In test [13], the outcome was inactive.
